# PubChem BioAssay (Tox21)
# Records with an inconclusive call do not appear. A number with no mark means an inactive call. The source made the active and inactive calls. Calls follow the shape of the dose curve; as a rule, active = well fitted inhibition curve with a large enough effect in the signal ratio in the repeat runs (not every such curve was filed as active); inconclusive = weak or mixed curves, or effect the other way; inactive = no such curve, though single readings can be large or run the other way; the % refers to the signal ratio.
# Target: Vitamin D3 receptor (Homo sapiens) (UniProt P11473)
# Assay: qHTS assay to identify small molecule antagonists of the vitamin D receptor (VDR) signaling pathway (AID 743223)
# Settings: VDR-UAS-bla HEK293T, beta-lactamase FRET ratio, 16 h; series mostly up to 61 µM; activity change, negative = inhibition: at the top concentration
# Text: U.S. Tox21 Program National Center for Advancing Translational Sciences [NCATS] NIH Chemical Genomics Center [NCGC] U.S. Environmental Protection Agency [EPA] National Institutes of Environmental Health Sciences [NIEHS] National Toxicology Program [NTP] U.S. Food and Drug Administration [FDA] Tox21 Assay Overview: The vitamin D receptor (VDR), a member of nuclear hormone receptor superfamily, plays a critical role in calcium homeostasis and bone metabolism. It is also involved in cell differentiation and growth, and thrombogenicity.
# Tox21 Assay Protocol Summary: VDR-bla cells were dispensed at 2,000 cells/5 uL of assay medium per well into black wall/clear-bottom 1536-well plates using a Multidrop Combi (Thermo Fisher Scientific, Waltham, MA) dispenser. After the assay plates were incubated at a 37C and 5% CO2 for 4 h, 23 nL of compounds dissolved in DMSO, positive controls or DMSO only was transferred to the assay plate by a Pintool station (Kalypsys, San Diego, CA), followed by addition of 1 uL of 1alpha, 25-Dihydroxy Vitamin D3 (3 nM, final concentration in the wells) using a Bioraptr Flying Reagent Dispenser (FRD) workstation (Beckman Coulter, Indianapolis, IN). The plates were incubated at 37C and 5% CO2 for 16 h, and then 1 uL of LiveBLAzerTM B/G FRET substrate was added using a Bioraptr FRD. The plates were incubated at room temperature for 2 h and fluorescence intensity was measured by an Envision plate reader (PerkinElmer, Shelton, CT).
# % is scaled to controls: 0 for no effect and ±100 for the full control effect; potency is read from the fitted curve at half-maximal effect.
# Sequence of Vitamin D3 receptor (Homo sapiens) (P11473 whole entry, looked up): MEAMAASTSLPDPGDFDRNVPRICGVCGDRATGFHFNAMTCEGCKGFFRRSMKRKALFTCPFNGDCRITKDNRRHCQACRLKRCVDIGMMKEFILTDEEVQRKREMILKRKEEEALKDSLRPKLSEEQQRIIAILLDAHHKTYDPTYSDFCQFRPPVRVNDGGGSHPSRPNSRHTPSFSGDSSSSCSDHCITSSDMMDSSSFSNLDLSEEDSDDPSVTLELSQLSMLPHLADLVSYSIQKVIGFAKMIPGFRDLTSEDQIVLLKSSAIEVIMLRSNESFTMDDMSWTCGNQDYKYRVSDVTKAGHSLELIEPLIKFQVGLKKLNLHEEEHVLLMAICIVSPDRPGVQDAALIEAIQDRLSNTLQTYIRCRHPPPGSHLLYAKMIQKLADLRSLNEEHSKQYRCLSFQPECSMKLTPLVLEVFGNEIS
SMILES,"activity change, negative = inhibition",Potency
c1ccc(Nc2cccc3ccccc23)cc1,0.254%,–
Cc1cc(Nc2ccc(O)cc2)ccc1N,-8.13%,–
CCCCCCCC/C=C\CCCCCCCC(=O)NCc1ccc(O)c(OC)c1,–,26.8 µM (active)
SCCCCCCCCS,-3.35%,–
Cc1c(C(=O)O)cccc1[N+](=O)[O-],-8.54% [at 78.8 µM],–
CCOC(=O)COc1ccc(C)cc1,-4.89%,–
O=C1Nc2ccc(Cl)cc2[C@@](C#CC2CC2)(C(F)(F)F)O1,-20.4%,–
CCC1(c2cnc[nH]2)Cc2ccccc2C1,-17.7%,–
NCCCC(O)(P(=O)(O)O)P(=O)(O)O,-0.724%,–
CN1CCN(C2Cc3ccccc3Sc3ccc(Cl)cc32)CC1 (stereo not given),-28.2%,–
Oc1ccc(-c2ccc(O)cc2)cc1,-3.95% [at 78.8 µM],–
COC(=O)[C@]1(C)CCC[C@@]2(C)[C@H]1CC=C1C=C(C(C)C)CC[C@@H]12,4.04%,–
CSc1c(Cl)c(Cl)c(Cl)c(Cl)c1Cl,3.8%,–
CCCCCCCC/C=C\CCCCCCCC(=O)OCCOC(=O)CCCCCCC/C=C\CCCCCCCC,5.34% [at 78.8 µM],–
CCCCCCCCCCCCCC[n+]1ccccc1,–,43.6 µM (active)
Oc1ccc(-c2ccccc2)c(Cl)c1,-12.8%,–
CC1CCCCN1CCCOC(=O)c1ccc(OC2CCCCC2)cc1 (stereo not given),4.56%,–
O=C(O)CCCCCCC(=O)O,3.08% [at 78.8 µM],–
CC(=O)Oc1ccc(C2(c3ccc(OC(C)=O)cc3)C(=O)Nc3ccccc32)cc1,-3.4%,–
NCCCCCCNCCCCCCN,-8.89%,–

SMILES,"activity change, negative = inhibition",Potency
CCCCOC(=O)C(C)CC (stereo not given),0.0921%,–
C=CC(C)(CCC=C(C)C)OC(=O)/C=C/c1ccccc1 (stereo not given),-22.9%,–
COC(=O)NCCC[Si](OC)(OC)OC,27.6%,–
CC(C)(C)CC(C)(C)c1ccccc1O,–,43.9 µM (active)
COc1cc(C(=O)NS(=O)(=O)c2ccccc2C)ccc1Cc1cn(C)c2ccc(NC(=O)OC3CCCC3)cc12,-4.63%,–
C=C(C)C(=O)OCCC[Si](Cl)(Cl)Cl,4.25% [at 78.8 µM],–
COc1cccc(CCc2ccccc2OCC(CN(C)C)OC(=O)CCC(=O)O)c1 (stereo not given),-18.8%,–
CCN(CC)CCOC(=O)C1(C2CCCCC2)CCCCC1,4.49%,–
CC(C)(C)C1=CC(=O)C=C(C(C)(C)C)C1=O,-28.9%,–
CCNc1nc(NC(C)CC)nc(OC)n1 (stereo not given),6.64%,–
CC(CN(C)C)CN1c2ccccc2CCc2ccccc21 (stereo not given),-1.61%,–
CCCCCCCC/C=C/CCCOC(C)=O,6.27%,–
Nc1cc(Cl)c([N+](=O)[O-])cc1O,-1.3%,–
Nc1ncnc2c1ncn2[C@@H]1O[C@H](COP(=O)(O)O)[C@@H](O)[C@H]1O,4.37%,–
O=S(=O)(O)CCCN1CCOCC1,3.91%,–
CC(C)=C1CC[C@@H](C)CC1=O,6.81%,–
CCCCN(CCCC)CCC(O)c1cc2c(Cl)cc(Cl)cc2c2cc(C(F)(F)F)ccc12 (stereo not given),-12.6%,–
NC(=O)c1ccccc1N,-7.69% [at 78.8 µM],–
O=C(O)CC(=O)O,19.7%,–
ClC/C=C\CCl,-1.73% [at 78.8 µM],–
